# Assay results as given in publication PMC7862700, “An all-to-all approach to the identification of sequence-specific readers for epigenetic DNA modifications on cytosine”.
# Columns and labels:
# Assay in all cases: DAPPL (digital affinity profiling via proximity ligation, sequencing); 10 mM Tris-HCl pH 7.5, 50 mM NaCl, 1 mM DTT, 4% glycerol, room temperature, 30 min; GST-TFs on glutathione beads, 16-mer random dsDNA library, 0.1% formaldehyde crosslink after washing; high values mean tight binding
# Conditions in all cases: protein: recombinant; tags: N-terminal GST; dsDNA, one strand shown
# ERF = target: T1, ERF (Homo sapiens, UniProt P50548 1-548)
# T1 sequence: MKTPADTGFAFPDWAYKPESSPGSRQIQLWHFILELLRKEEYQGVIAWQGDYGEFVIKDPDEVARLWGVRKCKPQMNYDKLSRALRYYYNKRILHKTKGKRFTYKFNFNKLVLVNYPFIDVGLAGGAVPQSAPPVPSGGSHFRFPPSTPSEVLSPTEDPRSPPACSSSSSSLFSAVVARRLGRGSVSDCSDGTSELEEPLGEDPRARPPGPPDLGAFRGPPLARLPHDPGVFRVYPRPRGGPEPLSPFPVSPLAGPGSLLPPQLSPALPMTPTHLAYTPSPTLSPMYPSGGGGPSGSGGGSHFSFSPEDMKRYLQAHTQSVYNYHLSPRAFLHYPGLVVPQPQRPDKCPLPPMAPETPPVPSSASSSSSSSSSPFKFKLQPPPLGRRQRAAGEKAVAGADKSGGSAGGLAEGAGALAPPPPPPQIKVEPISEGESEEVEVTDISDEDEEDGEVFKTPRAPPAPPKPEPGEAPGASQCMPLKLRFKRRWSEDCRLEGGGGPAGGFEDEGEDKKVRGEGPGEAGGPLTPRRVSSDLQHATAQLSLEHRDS
# Method in brief: (§1)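 Yeast served to express human transcription factors as GST fusions, which were then captured on glutathione beads and labelled with DNA barcodes. Pooled with a tag-only sample, they were incubated with 200 nmole of a 16-mer random double-stranded DNA library for 30 min at room temperature in Tris/NaCl/DTT/glycerol buffer, washed, crosslinked with 0.1% formaldehyde, ligated by proximity, amplified by PCR and sequenced. Dividing each hexamer's read frequency for a factor by its frequency for the tag-only sample gives the binding signal.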
# ETV3L = target: T2, ETV3L (Homo sapiens, UniProt Q6ZN32 1-361)
# T2 sequence: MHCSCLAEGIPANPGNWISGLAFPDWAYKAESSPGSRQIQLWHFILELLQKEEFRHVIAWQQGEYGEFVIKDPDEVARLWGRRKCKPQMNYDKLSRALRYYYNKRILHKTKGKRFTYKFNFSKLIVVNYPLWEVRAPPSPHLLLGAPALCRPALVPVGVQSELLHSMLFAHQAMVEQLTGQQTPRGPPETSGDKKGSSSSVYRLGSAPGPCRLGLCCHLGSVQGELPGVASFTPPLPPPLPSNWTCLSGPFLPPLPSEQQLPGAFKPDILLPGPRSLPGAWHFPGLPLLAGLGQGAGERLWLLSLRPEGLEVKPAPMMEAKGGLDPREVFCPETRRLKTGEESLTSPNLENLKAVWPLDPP
# Method in brief: as §1
# ETS2 = target: T3, ETS2 (Homo sapiens, UniProt P15036 1-469)
# T3 sequence: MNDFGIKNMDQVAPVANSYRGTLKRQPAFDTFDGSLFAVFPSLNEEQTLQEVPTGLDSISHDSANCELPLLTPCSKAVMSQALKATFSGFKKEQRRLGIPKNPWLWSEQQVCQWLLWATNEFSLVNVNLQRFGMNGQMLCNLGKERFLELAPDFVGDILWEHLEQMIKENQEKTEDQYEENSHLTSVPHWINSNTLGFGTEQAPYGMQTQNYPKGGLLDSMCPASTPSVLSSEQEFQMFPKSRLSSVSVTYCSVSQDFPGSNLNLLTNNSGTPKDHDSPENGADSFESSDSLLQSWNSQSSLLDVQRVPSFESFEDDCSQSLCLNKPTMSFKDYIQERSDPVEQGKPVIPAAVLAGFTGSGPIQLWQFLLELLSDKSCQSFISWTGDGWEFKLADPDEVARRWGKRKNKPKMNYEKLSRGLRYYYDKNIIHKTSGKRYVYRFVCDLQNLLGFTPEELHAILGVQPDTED
# Method in brief: as §1
# SPDEF = target: T4, SPDEF (Homo sapiens, UniProt O95238 1-335)
# T4 sequence: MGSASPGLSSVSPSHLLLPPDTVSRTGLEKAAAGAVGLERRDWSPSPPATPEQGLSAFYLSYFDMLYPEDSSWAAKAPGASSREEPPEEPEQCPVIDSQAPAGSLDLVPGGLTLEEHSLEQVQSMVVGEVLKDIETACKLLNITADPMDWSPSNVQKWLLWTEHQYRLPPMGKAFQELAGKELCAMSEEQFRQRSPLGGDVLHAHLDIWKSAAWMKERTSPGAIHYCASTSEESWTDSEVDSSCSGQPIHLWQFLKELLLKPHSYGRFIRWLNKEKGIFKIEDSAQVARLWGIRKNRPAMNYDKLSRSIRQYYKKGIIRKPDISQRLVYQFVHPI
# Method in brief: as §1
# ETV7 = target: T5, ETV7 (Homo sapiens, UniProt Q9Y603 1-341)
# T5 sequence: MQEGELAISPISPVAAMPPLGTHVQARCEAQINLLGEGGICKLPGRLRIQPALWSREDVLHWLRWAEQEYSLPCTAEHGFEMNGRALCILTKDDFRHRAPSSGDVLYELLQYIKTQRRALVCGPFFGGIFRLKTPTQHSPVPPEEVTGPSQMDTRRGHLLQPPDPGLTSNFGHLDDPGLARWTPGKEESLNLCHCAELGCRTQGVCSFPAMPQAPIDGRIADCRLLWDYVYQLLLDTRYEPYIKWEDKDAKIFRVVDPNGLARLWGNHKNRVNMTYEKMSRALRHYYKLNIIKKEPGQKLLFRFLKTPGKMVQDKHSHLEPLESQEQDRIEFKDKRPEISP
# Method in brief: as §1
# ELF5 = target: T6, ELF5 (Homo sapiens, UniProt Q9UKW6-2 1-255)
# T6 sequence: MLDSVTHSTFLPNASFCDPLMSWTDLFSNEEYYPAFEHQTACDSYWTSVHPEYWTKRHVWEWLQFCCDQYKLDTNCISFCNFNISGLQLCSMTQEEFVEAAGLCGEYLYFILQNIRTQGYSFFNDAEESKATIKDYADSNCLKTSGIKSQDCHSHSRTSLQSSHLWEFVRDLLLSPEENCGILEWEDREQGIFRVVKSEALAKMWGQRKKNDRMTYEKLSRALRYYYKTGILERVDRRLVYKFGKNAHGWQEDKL
# Method in brief: as §1
# ETV3 = target: T7, ETV3 (Homo sapiens, UniProt P41162-2 1-143)
# T7 sequence: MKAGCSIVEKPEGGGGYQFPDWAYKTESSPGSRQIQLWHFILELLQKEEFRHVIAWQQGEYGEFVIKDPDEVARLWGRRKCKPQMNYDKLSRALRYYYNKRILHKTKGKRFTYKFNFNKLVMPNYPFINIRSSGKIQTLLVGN
# Method in brief: as §1
# ETV6 = ETV6 (Homo sapiens, UniProt P41212 1-452)
# ETV6, sequence (P41212 whole entry): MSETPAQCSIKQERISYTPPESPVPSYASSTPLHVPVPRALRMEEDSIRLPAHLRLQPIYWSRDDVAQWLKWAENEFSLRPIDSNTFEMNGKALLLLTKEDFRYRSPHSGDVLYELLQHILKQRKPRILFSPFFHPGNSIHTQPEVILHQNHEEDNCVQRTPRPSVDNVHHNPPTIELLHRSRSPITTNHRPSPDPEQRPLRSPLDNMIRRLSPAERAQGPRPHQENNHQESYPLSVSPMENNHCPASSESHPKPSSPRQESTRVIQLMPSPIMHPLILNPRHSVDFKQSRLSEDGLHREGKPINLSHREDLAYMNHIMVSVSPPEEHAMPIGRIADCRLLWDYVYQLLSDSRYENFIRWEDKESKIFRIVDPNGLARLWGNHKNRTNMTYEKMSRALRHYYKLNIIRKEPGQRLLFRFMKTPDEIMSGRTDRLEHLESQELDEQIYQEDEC
# Method in brief: as §1
Sequence,binding signal (ERF),binding signal (ETV3L),binding signal (ETS2),binding signal (SPDEF),binding signal (ETV7),binding signal (ELF5),binding signal (ETV3),binding signal (ETV6)
GCTAAT,"1.23 fold enrichment (6-mer frequency, TF over GST control)","1.13 fold enrichment (6-mer frequency, TF over GST control)","1.24 fold enrichment (6-mer frequency, TF over GST control)","1.03 fold enrichment (6-mer frequency, TF over GST control)","1.23 fold enrichment (6-mer frequency, TF over GST control)","1.07 fold enrichment (6-mer frequency, TF over GST control)","1.2 fold enrichment (6-mer frequency, TF over GST control)","1.17 fold enrichment (6-mer frequency, TF over GST control)"
TCCCAC,"1.5 fold enrichment (6-mer frequency, TF over GST control)","1.31 fold enrichment (6-mer frequency, TF over GST control)","1.23 fold enrichment (6-mer frequency, TF over GST control)","1.33 fold enrichment (6-mer frequency, TF over GST control)","1.41 fold enrichment (6-mer frequency, TF over GST control)","1.47 fold enrichment (6-mer frequency, TF over GST control)","1.24 fold enrichment (6-mer frequency, TF over GST control)","1.4 fold enrichment (6-mer frequency, TF over GST control)"
GACTTC,"2.25 fold enrichment (6-mer frequency, TF over GST control)","2.41 fold enrichment (6-mer frequency, TF over GST control)","2.58 fold enrichment (6-mer frequency, TF over GST control)","2.13 fold enrichment (6-mer frequency, TF over GST control)","2.2 fold enrichment (6-mer frequency, TF over GST control)","2.99 fold enrichment (6-mer frequency, TF over GST control)","2.6 fold enrichment (6-mer frequency, TF over GST control)","2.64 fold enrichment (6-mer frequency, TF over GST control)"
CGTTAA,"1.06 fold enrichment (6-mer frequency, TF over GST control)","1.18 fold enrichment (6-mer frequency, TF over GST control)","1.12 fold enrichment (6-mer frequency, TF over GST control)","1.1 fold enrichment (6-mer frequency, TF over GST control)","1.12 fold enrichment (6-mer frequency, TF over GST control)","1.19 fold enrichment (6-mer frequency, TF over GST control)","1.21 fold enrichment (6-mer frequency, TF over GST control)","1.16 fold enrichment (6-mer frequency, TF over GST control)"
AAAACC,"1.22 fold enrichment (6-mer frequency, TF over GST control)","1.18 fold enrichment (6-mer frequency, TF over GST control)","1.11 fold enrichment (6-mer frequency, TF over GST control)","1.18 fold enrichment (6-mer frequency, TF over GST control)","1.25 fold enrichment (6-mer frequency, TF over GST control)","1.19 fold enrichment (6-mer frequency, TF over GST control)","1.08 fold enrichment (6-mer frequency, TF over GST control)","1.19 fold enrichment (6-mer frequency, TF over GST control)"
TTCGTA,"1.39 fold enrichment (6-mer frequency, TF over GST control)","1.35 fold enrichment (6-mer frequency, TF over GST control)","1.36 fold enrichment (6-mer frequency, TF over GST control)","1.21 fold enrichment (6-mer frequency, TF over GST control)","1.4 fold enrichment (6-mer frequency, TF over GST control)","1.3 fold enrichment (6-mer frequency, TF over GST control)","1.44 fold enrichment (6-mer frequency, TF over GST control)","1.3 fold enrichment (6-mer frequency, TF over GST control)"
TCTTCG,"1.45 fold enrichment (6-mer frequency, TF over GST control)","1.48 fold enrichment (6-mer frequency, TF over GST control)","1.55 fold enrichment (6-mer frequency, TF over GST control)","1.49 fold enrichment (6-mer frequency, TF over GST control)","1.46 fold enrichment (6-mer frequency, TF over GST control)","1.4 fold enrichment (6-mer frequency, TF over GST control)","1.49 fold enrichment (6-mer frequency, TF over GST control)","1.36 fold enrichment (6-mer frequency, TF over GST control)"
TTACCT,"1.22 fold enrichment (6-mer frequency, TF over GST control)","1.22 fold enrichment (6-mer frequency, TF over GST control)","1.32 fold enrichment (6-mer frequency, TF over GST control)","1.18 fold enrichment (6-mer frequency, TF over GST control)","1.36 fold enrichment (6-mer frequency, TF over GST control)","1.28 fold enrichment (6-mer frequency, TF over GST control)","1.17 fold enrichment (6-mer frequency, TF over GST control)","1.23 fold enrichment (6-mer frequency, TF over GST control)"
CCACTA,"1.11 fold enrichment (6-mer frequency, TF over GST control)","1.13 fold enrichment (6-mer frequency, TF over GST control)","1.14 fold enrichment (6-mer frequency, TF over GST control)","1.09 fold enrichment (6-mer frequency, TF over GST control)","1.04 fold enrichment (6-mer frequency, TF over GST control)","1.06 fold enrichment (6-mer frequency, TF over GST control)","1.03 fold enrichment (6-mer frequency, TF over GST control)","1.07 fold enrichment (6-mer frequency, TF over GST control)"
GGCTTC,"1.7 fold enrichment (6-mer frequency, TF over GST control)","1.61 fold enrichment (6-mer frequency, TF over GST control)","1.7 fold enrichment (6-mer frequency, TF over GST control)","1.6 fold enrichment (6-mer frequency, TF over GST control)","1.54 fold enrichment (6-mer frequency, TF over GST control)","1.81 fold enrichment (6-mer frequency, TF over GST control)","1.65 fold enrichment (6-mer frequency, TF over GST control)","1.85 fold enrichment (6-mer frequency, TF over GST control)"
CCTTAA,"1.29 fold enrichment (6-mer frequency, TF over GST control)","1.44 fold enrichment (6-mer frequency, TF over GST control)","1.29 fold enrichment (6-mer frequency, TF over GST control)","1.44 fold enrichment (6-mer frequency, TF over GST control)","1.21 fold enrichment (6-mer frequency, TF over GST control)","1.44 fold enrichment (6-mer frequency, TF over GST control)","1.35 fold enrichment (6-mer frequency, TF over GST control)","1.26 fold enrichment (6-mer frequency, TF over GST control)"
TTAGTT,"1.37 fold enrichment (6-mer frequency, TF over GST control)","1.35 fold enrichment (6-mer frequency, TF over GST control)","1.23 fold enrichment (6-mer frequency, TF over GST control)","1.38 fold enrichment (6-mer frequency, TF over GST control)","1.25 fold enrichment (6-mer frequency, TF over GST control)","1.24 fold enrichment (6-mer frequency, TF over GST control)","1.45 fold enrichment (6-mer frequency, TF over GST control)","1.38 fold enrichment (6-mer frequency, TF over GST control)"
ATTCTA,"1.32 fold enrichment (6-mer frequency, TF over GST control)","1.22 fold enrichment (6-mer frequency, TF over GST control)","1.3 fold enrichment (6-mer frequency, TF over GST control)","1.23 fold enrichment (6-mer frequency, TF over GST control)","1.28 fold enrichment (6-mer frequency, TF over GST control)","1.15 fold enrichment (6-mer frequency, TF over GST control)","1.2 fold enrichment (6-mer frequency, TF over GST control)","1.15 fold enrichment (6-mer frequency, TF over GST control)"
ATTATT,"1.11 fold enrichment (6-mer frequency, TF over GST control)","1.17 fold enrichment (6-mer frequency, TF over GST control)","1.16 fold enrichment (6-mer frequency, TF over GST control)","1.11 fold enrichment (6-mer frequency, TF over GST control)","1.25 fold enrichment (6-mer frequency, TF over GST control)","1.15 fold enrichment (6-mer frequency, TF over GST control)","1.18 fold enrichment (6-mer frequency, TF over GST control)","1.13 fold enrichment (6-mer frequency, TF over GST control)"
AGATTT,"1.2 fold enrichment (6-mer frequency, TF over GST control)","1.17 fold enrichment (6-mer frequency, TF over GST control)","1.17 fold enrichment (6-mer frequency, TF over GST control)","1.05 fold enrichment (6-mer frequency, TF over GST control)","1.16 fold enrichment (6-mer frequency, TF over GST control)","1.22 fold enrichment (6-mer frequency, TF over GST control)","1.05 fold enrichment (6-mer frequency, TF over GST control)","1.11 fold enrichment (6-mer frequency, TF over GST control)"
